From the supplement of paper PMC10849652
About 7,900 targets were measured; listed, in parts, are those with a hit and a random draw of the rest. About 0.6% of all pairs of compound and target were hits. Values without a mark were called inactive.

Assays:
Test in all cases: log2 fold change, soluble protein after heating vs DMSO (PISA); higher = thermal stabilisation; K562 cells, 10 uM, 30 min; active = over 0.2 and 3.5 SD of the protein, either way, in both replicates (recomputed)
[1] = compound: CC1=C(SC2=C1C(=N[C@H](C3=NN=C(N32)C)CC(=O)N)C4=CC=C(C=C4)Cl)C
Outline: (§1)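 K562 cells (2×10^6 cells/mL) were treated with 10 μM compound for 30 min, and aliquots were heated for 3 min over 48°C-58°C. Pooled aliquots were extracted in PBS with 0.5% NP-40 at 4°C, and the supernatant after 21,000xg for 90 min was measured by TMTpro 16plex LC-MS/MS with channel sums equalised. Reported thermal stability, relative to control samples and from duplicates, is a log2 fold change.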

[2] = compound: CC1=C2C(=CC=C1)N=C(N(C2=O)C3=CC=CC=C3C)CN4C=NC5=C(N=CN=C54)N
Outline: as §1

[3] = compound: c1ccc([C@@H]2C[C@H]2NC2CCNCC2)cc1
Outline: as §1

[4] = compound: C1=CC=C(C=C1)[C@H](COC2=CC3=C(C=C2)NC(=O)N3)NC(=O)C4=CC=CN(C4=O)CC5=CC(=C(C=C5)F)F
Outline: as §1

[5] = compound: Cc1sc2c(c1C)C(c1ccc(Cl)cc1)=N[C@@H](CC(=O)OC(C)(C)C)c1nnc(C)n1-2
Outline: as §1

TM7SF2 (UniProt O76062)
log2 fold change [1]: 0.182
log2 fold change [2]: -0.129
log2 fold change [3]: 0.159

SSB (UniProt E7ERC4)
log2 fold change [2]: 0.188

SLC8B1 (UniProt Q6J4K2)
log2 fold change [4]: 0.094
log2 fold change [1]: 0.178
log2 fold change [2]: 0.019
log2 fold change [3]: -0.049

SMARCA4 (UniProt P51532)
log2 fold change [4]: 0.073
log2 fold change [1]: -0.023
log2 fold change [2]: 0.244
log2 fold change [3]: -0.027

SSBP4 (UniProt Q9BWG4)
log2 fold change [4]: 0.086
log2 fold change [5]: 0.037

SOAT1 (UniProt P35610)
UniProt P35610, sequence (P35610 whole entry, looked up): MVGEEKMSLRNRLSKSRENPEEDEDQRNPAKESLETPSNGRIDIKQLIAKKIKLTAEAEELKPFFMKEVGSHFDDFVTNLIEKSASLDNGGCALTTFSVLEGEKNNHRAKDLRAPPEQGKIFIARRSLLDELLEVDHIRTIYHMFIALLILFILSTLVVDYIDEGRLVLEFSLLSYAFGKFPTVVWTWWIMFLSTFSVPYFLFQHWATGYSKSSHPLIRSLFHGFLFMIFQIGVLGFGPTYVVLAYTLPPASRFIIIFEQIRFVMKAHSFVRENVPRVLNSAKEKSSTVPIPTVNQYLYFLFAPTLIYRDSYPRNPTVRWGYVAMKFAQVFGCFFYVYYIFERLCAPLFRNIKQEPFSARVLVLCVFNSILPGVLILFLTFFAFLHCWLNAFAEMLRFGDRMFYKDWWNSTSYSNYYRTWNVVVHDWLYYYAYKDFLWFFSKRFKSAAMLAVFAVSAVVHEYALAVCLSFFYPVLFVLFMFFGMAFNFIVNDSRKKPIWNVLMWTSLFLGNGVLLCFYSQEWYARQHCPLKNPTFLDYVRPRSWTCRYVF
log2 fold change [4]: -0.023
log2 fold change [1]: 0.037
log2 fold change [2]: 0.071
log2 fold change [5]: 0.802 (active)
log2 fold change [3]: 0.001

TANGO6 (UniProt Q9C0B7)
UniProt Q9C0B7, sequence (Q9C0B7 whole entry, looked up): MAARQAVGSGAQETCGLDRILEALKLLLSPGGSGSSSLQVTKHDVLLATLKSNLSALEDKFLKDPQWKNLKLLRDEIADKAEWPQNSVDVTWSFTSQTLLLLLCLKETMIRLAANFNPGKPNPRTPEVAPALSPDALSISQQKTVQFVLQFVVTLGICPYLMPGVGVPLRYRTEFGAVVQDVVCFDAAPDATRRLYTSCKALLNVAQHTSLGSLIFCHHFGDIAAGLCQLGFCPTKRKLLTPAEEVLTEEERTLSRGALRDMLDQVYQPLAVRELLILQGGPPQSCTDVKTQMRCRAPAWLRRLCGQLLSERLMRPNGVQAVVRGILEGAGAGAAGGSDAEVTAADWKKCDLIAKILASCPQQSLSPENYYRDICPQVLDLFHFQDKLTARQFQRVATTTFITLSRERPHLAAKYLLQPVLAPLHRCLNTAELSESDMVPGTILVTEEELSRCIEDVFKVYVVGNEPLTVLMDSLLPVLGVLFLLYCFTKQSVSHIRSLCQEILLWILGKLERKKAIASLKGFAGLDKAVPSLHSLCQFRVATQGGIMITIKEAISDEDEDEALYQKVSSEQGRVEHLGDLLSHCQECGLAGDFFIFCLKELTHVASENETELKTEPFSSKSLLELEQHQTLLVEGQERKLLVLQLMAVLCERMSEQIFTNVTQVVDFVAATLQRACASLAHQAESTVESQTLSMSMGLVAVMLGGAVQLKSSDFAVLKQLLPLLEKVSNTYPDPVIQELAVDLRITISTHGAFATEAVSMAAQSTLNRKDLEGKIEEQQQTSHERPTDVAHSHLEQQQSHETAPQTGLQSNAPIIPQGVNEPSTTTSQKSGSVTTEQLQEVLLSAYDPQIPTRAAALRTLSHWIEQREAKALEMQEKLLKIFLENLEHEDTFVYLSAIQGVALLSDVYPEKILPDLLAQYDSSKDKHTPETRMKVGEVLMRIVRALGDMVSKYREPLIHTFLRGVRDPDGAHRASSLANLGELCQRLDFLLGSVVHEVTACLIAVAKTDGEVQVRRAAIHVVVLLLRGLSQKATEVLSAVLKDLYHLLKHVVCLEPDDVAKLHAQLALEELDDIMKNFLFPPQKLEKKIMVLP
log2 fold change [4]: -0.139
log2 fold change [1]: 0.052
log2 fold change [5]: 0.018
log2 fold change [3]: -0.086

TFAM (UniProt Q00059)
UniProt Q00059, sequence (Q00059 whole entry, looked up): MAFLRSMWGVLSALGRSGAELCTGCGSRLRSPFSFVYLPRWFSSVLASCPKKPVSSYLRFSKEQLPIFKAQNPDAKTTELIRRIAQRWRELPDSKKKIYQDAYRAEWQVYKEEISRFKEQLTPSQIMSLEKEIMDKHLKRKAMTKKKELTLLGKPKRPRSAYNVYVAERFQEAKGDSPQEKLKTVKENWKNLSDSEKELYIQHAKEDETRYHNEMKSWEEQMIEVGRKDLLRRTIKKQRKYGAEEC
log2 fold change [4]: 0.062
log2 fold change [1]: -0.046
log2 fold change [2]: -0.018
log2 fold change [5]: 0.108
log2 fold change [3]: 0.009

SUN1 isoform 9 (UniProt O94901)
UniProt O94901, sequence (O94901 whole entry, looked up): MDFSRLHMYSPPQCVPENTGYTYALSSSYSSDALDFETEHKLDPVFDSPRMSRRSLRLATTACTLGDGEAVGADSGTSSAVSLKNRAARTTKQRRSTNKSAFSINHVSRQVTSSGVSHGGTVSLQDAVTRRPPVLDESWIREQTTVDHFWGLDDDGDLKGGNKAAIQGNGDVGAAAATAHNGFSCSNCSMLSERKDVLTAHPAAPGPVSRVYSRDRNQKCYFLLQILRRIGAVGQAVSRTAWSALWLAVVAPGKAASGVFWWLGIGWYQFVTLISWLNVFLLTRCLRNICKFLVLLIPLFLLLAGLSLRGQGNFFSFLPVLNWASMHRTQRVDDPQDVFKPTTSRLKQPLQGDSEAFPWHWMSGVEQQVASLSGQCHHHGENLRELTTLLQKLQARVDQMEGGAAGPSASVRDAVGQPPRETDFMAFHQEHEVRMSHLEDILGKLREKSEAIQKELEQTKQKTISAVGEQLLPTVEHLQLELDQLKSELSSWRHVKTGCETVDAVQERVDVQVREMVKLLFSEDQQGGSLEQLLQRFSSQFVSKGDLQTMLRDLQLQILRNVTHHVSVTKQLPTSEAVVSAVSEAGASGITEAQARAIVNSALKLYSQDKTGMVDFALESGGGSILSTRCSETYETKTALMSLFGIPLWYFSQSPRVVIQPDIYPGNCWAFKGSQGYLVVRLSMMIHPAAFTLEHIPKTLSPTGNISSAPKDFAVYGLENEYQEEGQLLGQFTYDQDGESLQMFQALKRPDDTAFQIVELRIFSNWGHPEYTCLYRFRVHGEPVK
log2 fold change [1]: -0.114
log2 fold change [2]: 0.013
log2 fold change [5]: 0.109
log2 fold change [3]: 0.018

SLC38A9 (UniProt Q8NBW4)
UniProt Q8NBW4, sequence (Q8NBW4 whole entry, looked up): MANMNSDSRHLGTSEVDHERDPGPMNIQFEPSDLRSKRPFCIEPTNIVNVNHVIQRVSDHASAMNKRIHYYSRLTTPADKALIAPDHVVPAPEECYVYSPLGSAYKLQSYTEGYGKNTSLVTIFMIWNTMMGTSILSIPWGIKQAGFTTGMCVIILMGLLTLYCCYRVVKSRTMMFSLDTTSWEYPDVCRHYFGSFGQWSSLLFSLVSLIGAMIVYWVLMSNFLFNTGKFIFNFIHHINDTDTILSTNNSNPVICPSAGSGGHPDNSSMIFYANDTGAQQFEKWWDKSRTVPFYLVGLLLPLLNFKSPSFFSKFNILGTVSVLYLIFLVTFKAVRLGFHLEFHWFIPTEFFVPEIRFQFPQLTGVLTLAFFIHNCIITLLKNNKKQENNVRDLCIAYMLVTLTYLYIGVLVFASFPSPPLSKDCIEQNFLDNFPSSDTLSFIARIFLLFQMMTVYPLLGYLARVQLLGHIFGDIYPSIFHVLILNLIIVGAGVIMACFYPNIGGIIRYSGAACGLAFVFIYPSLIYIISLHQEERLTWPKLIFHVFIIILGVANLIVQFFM
log2 fold change [4]: 0.053
log2 fold change [1]: -0.019
log2 fold change [2]: 0.065
log2 fold change [5]: -0.014
log2 fold change [3]: 0.042

SP3 (UniProt Q02447)
UniProt Q02447, sequence (Q02447 whole entry, looked up): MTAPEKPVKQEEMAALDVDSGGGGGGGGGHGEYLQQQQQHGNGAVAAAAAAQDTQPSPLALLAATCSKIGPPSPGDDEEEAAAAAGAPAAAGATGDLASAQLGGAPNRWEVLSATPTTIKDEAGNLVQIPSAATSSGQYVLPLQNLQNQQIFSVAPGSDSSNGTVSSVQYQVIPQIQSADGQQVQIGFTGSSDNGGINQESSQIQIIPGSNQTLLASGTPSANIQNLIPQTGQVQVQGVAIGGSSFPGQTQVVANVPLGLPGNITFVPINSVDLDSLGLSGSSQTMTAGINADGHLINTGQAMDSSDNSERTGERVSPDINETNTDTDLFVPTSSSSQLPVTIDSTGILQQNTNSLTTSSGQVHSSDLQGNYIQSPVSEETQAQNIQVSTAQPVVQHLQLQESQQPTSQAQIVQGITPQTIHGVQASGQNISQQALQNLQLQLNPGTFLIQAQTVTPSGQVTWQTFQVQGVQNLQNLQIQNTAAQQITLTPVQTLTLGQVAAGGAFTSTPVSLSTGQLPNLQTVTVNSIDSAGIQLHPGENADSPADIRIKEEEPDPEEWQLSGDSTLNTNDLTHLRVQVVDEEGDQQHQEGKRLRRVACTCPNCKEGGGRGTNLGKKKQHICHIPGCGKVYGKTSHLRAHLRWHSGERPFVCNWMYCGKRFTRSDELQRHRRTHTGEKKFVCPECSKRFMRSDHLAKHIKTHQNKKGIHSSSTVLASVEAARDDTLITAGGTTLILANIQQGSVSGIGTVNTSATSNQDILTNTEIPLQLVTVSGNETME
log2 fold change [4]: 0.018
log2 fold change [1]: -0.024
log2 fold change [2]: -0.043
log2 fold change [5]: 0.025
log2 fold change [3]: 0.009

TMBIM1 (UniProt Q969X1)
UniProt Q969X1, sequence (Q969X1 whole entry, looked up): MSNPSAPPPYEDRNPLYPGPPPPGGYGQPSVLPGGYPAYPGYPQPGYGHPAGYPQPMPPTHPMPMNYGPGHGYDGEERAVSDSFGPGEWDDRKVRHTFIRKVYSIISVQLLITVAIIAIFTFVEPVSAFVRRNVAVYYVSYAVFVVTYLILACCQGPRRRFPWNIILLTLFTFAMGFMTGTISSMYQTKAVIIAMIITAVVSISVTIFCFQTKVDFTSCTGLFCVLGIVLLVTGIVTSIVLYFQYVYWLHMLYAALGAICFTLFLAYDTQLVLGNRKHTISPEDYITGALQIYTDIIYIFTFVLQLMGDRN
log2 fold change [4]: 0.024
log2 fold change [1]: 0.206
log2 fold change [2]: 0.242
log2 fold change [5]: -0.005
log2 fold change [3]: 0.193

SRSF4 (UniProt Q08170)
log2 fold change [4]: 0.09
log2 fold change [1]: -0.166
log2 fold change [2]: -0.124
log2 fold change [5]: 0.073
log2 fold change [3]: 0.096

TM7SF3 (UniProt Q9NS93)
log2 fold change [4]: -0.058
log2 fold change [1]: 0.104
log2 fold change [5]: -0.037
log2 fold change [3]: 0.196

SLC9A6 isoform 3 (UniProt Q92581)
UniProt Q92581, sequence (Q92581 whole entry, looked up): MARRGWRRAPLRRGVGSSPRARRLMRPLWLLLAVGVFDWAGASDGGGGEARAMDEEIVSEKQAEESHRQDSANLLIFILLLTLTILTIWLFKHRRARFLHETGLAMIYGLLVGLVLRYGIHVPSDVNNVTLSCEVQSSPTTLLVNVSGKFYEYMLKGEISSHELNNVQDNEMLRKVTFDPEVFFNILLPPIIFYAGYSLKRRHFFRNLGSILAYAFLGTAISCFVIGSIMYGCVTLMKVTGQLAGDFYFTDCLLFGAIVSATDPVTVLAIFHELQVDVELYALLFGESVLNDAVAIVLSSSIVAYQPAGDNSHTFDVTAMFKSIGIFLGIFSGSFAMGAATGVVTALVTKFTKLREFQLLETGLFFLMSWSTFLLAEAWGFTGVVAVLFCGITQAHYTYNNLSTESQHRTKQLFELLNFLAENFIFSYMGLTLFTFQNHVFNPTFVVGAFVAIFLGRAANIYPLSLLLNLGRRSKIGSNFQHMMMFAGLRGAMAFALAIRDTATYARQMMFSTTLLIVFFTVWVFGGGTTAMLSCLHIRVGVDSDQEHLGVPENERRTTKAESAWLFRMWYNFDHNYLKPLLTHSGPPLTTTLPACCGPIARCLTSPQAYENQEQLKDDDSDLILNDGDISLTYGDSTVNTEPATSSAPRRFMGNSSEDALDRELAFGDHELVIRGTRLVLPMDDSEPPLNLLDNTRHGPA
log2 fold change [4]: -0.057
log2 fold change [1]: 0.003
log2 fold change [5]: -0.005
log2 fold change [3]: 0.089
